Laboratory results reported in PubChem BioAssay (Tox21).
Results filed as inconclusive are left out. Entries that show only a call come without a potency. Calls of active or inactive are those of the source. The call rests on the fitted dose curve. Positions of bridges follow the written chain, without caps; N, C: chain ends. Non-standard residues stand in square brackets, D forms with d. Residues, ends and D or L forms follow the SMILES beside them. *: point of attachment. Dab(CH2SO3H) = N[C@@H](CCNCS(=O)(=O)O)C(=O)O; X3 = CC[C@@H](C)CCCCC(=O)*; Dab = NCC[C@H](N)C(=O)O

Experiment: qHTS assay for small molecules that induce genotoxicity in human embryonic kidney cells expressing luciferase-tagged ATAD5 - cell viability (AID 651634); further: nearly all actives have a fitted effect of over 25% in size
Settings: HEK293T ATAD5-luc cells viability, CellTiter-Fluor, 15.5 h; series mostly up to 83.3 µM
Description: National Center for Advancing Translational Sciences [NCATS]
NIH Chemical Genomics Center [NCGC]
U.S. Environmental Protection Agency [EPA]
National Institutes of Environmental Health Sciences [NIEHS]
National Toxicology Program [NTP]
U.S. Food and Drug Administration [FDA]
Enhanced Level of Genome Instability Gene 1 (ELG1; human ATAD5) protein levels increase in response to various types of DNA damage. Using a luciferase reporter-gene tagged with ElG1, a cell-based assay [developed by Kyungjae Myung, NHGRI, NIH] was used to measure the induction of ATAD5 in human embryonic kidney cells (HEK293T). So, increase in luciferase activity can be used to identify the compounds that cause genetic stress. In addition to genotoxicity, these cells were also used to test for cytotoxicity by measuring the protease activity within live cells.
Tox21 Assay Protocol Summary:
For cytotoxicity screening, 2,000 cells in 5 uL/well were dispensed into white, solid-bottom 1536-well plates using a Multidrop Combi (Thermo Scientific) dispenser. Following transfer of 23 nL compound or DMSO vehicle by a pin tool, the plates were incubated 15.5 hr at 37C and 5% CO2. 1 ul CellTiter-Fluor reagent (Promega, Madison, WI) was then added to each plate and following 30 min incubation at 37C, fluorescence intensity was quantified on a ViewLux CCD-based plate reader.
Potency means the concentration at half of the fitted maximal effect.

Structure (SMILES) | Potency
Cc1onc(-c2c(F)cccc2Cl)c1C(=O)N[C@@H]1C(=O)N2[C@@H]1SC(C)(C)[C@@H]2C(=O)O | inactive
CC1CCCCN1CCCOC(=O)c1ccccc1 (stereo not given) | inactive
Nc1nc(/C(=C/CC(=O)O)C(=O)N[C@@H]2C(=O)N3C(C(=O)O)=CCS[C@H]23)cs1 | inactive
C[C@H]1O[C@@H](O[C@H]2CC[C@@]3(C)[C@H](CC[C@@H]4[C@@H]3C[C@@H](O)[C@]3(C)[C@@H](C5=CC(=O)OC5)CC[C@]43O)C2)C[C@H](O)[C@@H]1O[C@H]1C[C@H](O)[C@H](O[C@H]2C[C@H](O)[C@H](O[C@@H]3O[C@H](CO)[C@@H](O)[C@H](O)[C@H]3O)[C@@H](C)O2)[C@@H](C)O1 | 0.531 µM (active)
Cc1cc(F)ccc1-c1cc(N2CC[C@@H](O)[C@H]2CO)ncc1N(C)C(=O)C(C)(C)c1cc(C(F)(F)F)cc(C(F)(F)F)c1 | 47.8 µM (active)
CC[C@@H](C)CCCCC(=O)N[C@@H](CCNCS(=O)(=O)O)C(=O)N[C@H](C(=O)N[C@@H](CCNCS(=O)(=O)O)C(=O)N[C@H]1CCNC(=O)[C@H]([C@@H](C)O)NC(=O)[C@H](CCNCS(=O)(=O)O)NC(=O)[C@H](CCNCS(=O)(=O)O)NC(=O)[C@H](CC(C)C)NC(=O)[C@@H](CC(C)C)NC(=O)[C@H](CCNCS(=O)(=O)O)NC1=O)[C@@H](C)O (X3-[Dab(CH2SO3H)]T[Dab(CH2SO3H)][Dab][Dab(CH2SO3H)][dL]L[Dab(CH2SO3H)][Dab(CH2SO3H)]T; lactam 4-C) | inactive
N#Cc1nc(Cl)c(Cl)c(Cl)c1Cl | 4.86 µM (active)
CC[C@@H](C(=O)[C@@H](C)[C@@H](O)[C@H](C)CCc1ccc(C)c(O)c1C(=O)O)[C@H]1O[C@](CC)([C@H]2CC[C@](O)(CC)[C@H](C)O2)C[C@@H]1C | 23.7 µM (active)
CC(C)(C)C(=O)OCC(=O)[C@H]1CC[C@H]2[C@@H]3CCC4=CC(=O)CC[C@]4(C)[C@H]3CC[C@]12C | inactive
CCOC(=O)[C@H](CCc1ccccc1)N[C@@H](C)C(=O)N1[C@H](C(=O)O)C[C@H]2CCCC[C@@H]21 | inactive
SC1CCCCC1 | inactive
COc1cc(/C=C/C(=O)CC(=O)/C=C/c2ccc(O)c(OC)c2)ccc1O | inactive
C=C1[C@@H]2CC[C@@H](C2)C1(C)C | inactive
CSCC[C@H](NC(=O)[C@H](Cc1ccc(OS(=O)(=O)O)cc1)NC(=O)[C@@H](N)CC(=O)O)C(=O)NCC(=O)N[C@@H](Cc1c[nH]c2ccccc12)C(=O)N[C@@H](CCSC)C(=O)N[C@@H](CC(=O)O)C(=O)N[C@@H](Cc1ccccc1)C(N)=O | inactive
CC(C)COC(=O)OCN1C(=O)CN(CCN2CC(=O)N(COC(=O)OCC(C)C)C(=O)C2)CC1=O | inactive
CC(=O)OCC(=O)[C@@]1(O)CC[C@H]2[C@@H]3CCC4=CC(=O)CC[C@]4(C)C3=CC[C@@]21C | inactive
O=C(O)c1cc2cc(Cc3cccnc3)ccc2o1 | inactive
N=C(N)c1ccc(/C=C/c2ccc(C(=N)N)cc2O)cc1 | inactive
CC12CCC(C[N+](C)(CCC[N+](C)(C)C)C1)C2(C)C (stereo not given) | inactive
CC(=O)O[C@H]1C[C@@H]2CC[C@@H]3[C@H](CC[C@@]4(C)[C@H]3C[C@H]([N+]3(C)CCCCC3)[C@@H]4OC(C)=O)[C@@]2(C)C[C@@H]1[N+]1(C)CCCCC1 | inactive

Structure (SMILES) | Potency
CO/N=C(\C(=O)N[C@@H]1C(=O)N2C(C(=O)O)=C(CSc3cnns3)CS[C@H]12)c1csc(N)n1 | inactive
C[C@@H]1O[C@@H](OC[C@H]2O[C@@H](Oc3c(-c4ccc(OCCO)c(OCCO)c4)oc4cc(OCCO)cc(O)c4c3=O)[C@H](O)[C@@H](O)[C@@H]2O)[C@H](O)[C@H](O)[C@H]1O | inactive
C[C@@H]1C[C@H]2[C@@H]3C[C@H](F)C4=CC(=O)C=C[C@]4(C)[C@@]3(Cl)[C@@H](O)C[C@]2(C)[C@H]1C(=O)COC(=O)C(C)(C)C | inactive
C=N[C@@H](C(=O)N[C@@H]1C(=O)N2[C@@H]1SC(C)(C)[C@@H]2C(=O)O)c1ccccc1 | inactive
CO/N=C(\C(=O)N[C@@H]1C(=O)N2C(C(=O)O)=C(CSc3nc(C)c(CC(=O)O)s3)CS[C@H]12)c1csc(N)n1 | inactive
O=c1[nH]c(=O)n([C@H]2C[C@H](O)[C@@H](CO)O2)cc1/C=C/Br | inactive
CCCCCCCCCCCCN1CCCC1=O | inactive
O=C(O)[C@@H]1C[C@H](CP(=O)(O)O)CCN1 | inactive
CC(=O)OCC1=C(C(=O)O)N2C(=O)[C@@H](NC(=O)Cc3ccccc3)[C@H]2SC1 | inactive
CCN(CC)C(=O)[C@]1(c2ccccc2)C[C@@H]1CN | inactive
C=C(Nc1ccc(OCC)cc1)Nc1ccc(OCC)cc1 | inactive
CCN1CCCC1CNC(=O)c1cc(S(=O)(=O)CC)ccc1OC (stereo not given) | inactive
C[C@@H]1C(=O)NC2=Nc3cccc(Cl)c3CN21 | inactive
S=C1NC=NC2N=CNC12 (stereo not given) | inactive
NC(=S)NS(=O)(=O)c1ccc(N)cc1 | inactive
COc1c(O)cc2c(c1O)[C@@H]1O[C@H](CO)[C@@H](O)[C@H](O)[C@H]1OC2=O | inactive
Clc1nc(C(Cl)(Cl)Cl)c(Cl)c(Cl)c1Cl | 48.6 µM (active)
CC[C@@]1([C@@H]2O[C@@H]([C@H]3O[C@@](O)(CO)[C@H](C)C[C@@H]3C)C[C@@H]2C)CC[C@H]([C@]2(C)CC[C@]3(C[C@H](O)[C@@H](C)[C@@H]([C@@H](C)[C@@H](OC)[C@H](C)C(=O)O)O3)O2)O1 (stereo in doubt) | 0.596 µM (active)
O=P(O)(O)C(O)(Cn1ccnc1)P(=O)(O)O | inactive
Cc1ccc(C(C)(C)c2ccc(C)cc2)cc1 | inactive
